± gives the standard deviation.
Tested on: MILI (PIWIL2) piRISC loaded with L1MC piRNA (26 nt)
Test: pre-steady-state target cleavage rate (min^-1); guide: L1MC piRNA 5'p-UAACUAAAUACUAUGCAAGCUGUAGG; MIWI and MILI are mouse PIWI proteins and EfPiwi is from a freshwater sponge; tags in brackets are library labels; higher = faster piRNA-guided slicing of the target
Conditions: auxiliary factor: 500 nM mouse GTSF1
Method in brief: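 The pre-steady-state cleavage rate was calculated from a burst-and-steady-state fit. Data came from Cleave-'n-Seq, in which […] transcribed, DNA-blocked target RNA library was mixed with 1 nM active affinity-purified piRISC carrying one synthetic guide, with or without 500 nM GTSF1 partner protein, in HEPES–potassium acetate buffer at 33 °C for 0–8 or 0–960 min. Uncleaved targets were sequenced and normalised to depth and to weakly complementary targets, three trials were pooled, and k3 was capped at 0.0001 min^-1.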
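Note: 1 nM active piRISC with 0.1 nM target library at 33 °C single turnover.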

For UCCUGGAACUCGUUGCAUAGUAUUUUCAAA, which “pre-steady-state target cleavage rate” value is on record?
The value was 0.0397 ± 0.011.

With UCCUGGAUGUCGAAGACAUAGUAUUUAGUUA as the sequence, how does the “pre-steady-state target cleavage rate” value read?
Its value is 0.0117 ± 0.0056.

UCCUGGAUGUGCUUGCAUAGUAAAUAGUUA was tested. Which “pre-steady-state target cleavage rate” value did it give?
The value was 0.0601 ± 0.012.

Which “pre-steady-state target cleavage rate” value does the source give for UCCUGGAUGUGCUUGCUUAGUAUUUAGAAA here?
The value was 0.0749 ± 0.017.

How did the “pre-steady-state target cleavage rate” value turn out when UCCUGGUACAGCUUGCAUAGUAUUUCGUUA was run?
Its value is 0.114 ± 0.037.

For UCCUGGAAGUCCUUGCAUAGUAUUUUCAAA, which “pre-steady-state target cleavage rate” value is on record?
Its value is 0.0197 ± 0.0079.

UCCUGGAUGUGCUAGCAUAGUAUAUAGUUA was tested. Which “pre-steady-state target cleavage rate” value did it give?
Its value is 0.115 ± 0.018.

How did the “pre-steady-state target cleavage rate” value turn out when UCCUCCUACACGUUGCAUAGUAUUUUCAAA was run?
Its value is 0.0568 ± 0.017.

UCCUGGAUCAGCUUGCAUAGUAUUUUCUUA was tested. Which “pre-steady-state target cleavage rate” value did it give?
The value was 0.0452 ± 0.013.

With UCCUCCUACAGCUUGCAUAGUAUAAUCAAA as the sequence, how does the “pre-steady-state target cleavage rate” value read?
The value was 0.122 ± 0.029.

With UCCUGGAUCACCUUGCAUAGUUUUUAGUUA as the sequence, how does the “pre-steady-state target cleavage rate” value read?
The value was 0.016 ± 0.0061.

Which “pre-steady-state target cleavage rate” value does the source give for UCCUGGAUGUGCUUGCAUAGUAUAUAGUUA here?
The value was 0.083 ± 0.014.

Which “pre-steady-state target cleavage rate” value does the source give for UCCUGGAUGUCGAAGCAUAGUAUUAUAGUUA here?
Its value is 0.0614 ± 0.014.

Which “pre-steady-state target cleavage rate” value does the source give for UCCUGGAUGAGCUUGCAUAGAAUUAAGUUA here?
Its value is 0.00512 ± 0.0037.

Which “pre-steady-state target cleavage rate” value does the source give for UCCUGGAUGACGUUGCAUAGUAUUUACAAA here?
Its value is 0.0104 ± 0.0057.

Which “pre-steady-state target cleavage rate” value does the source give for UCCUCCUACAGCUUGCUAAGUAUUUACAAA here?
The value was 0.0519 ± 0.013.

UCCUGGAUGAGCUUGCAUAGUAUAAUGAAA was tested. Which “pre-steady-state target cleavage rate” value did it give?
Its value is 0.00735 ± 0.0041.

UCCUGGAUGUGCAACCAUAGUAUUUAGUAA was tested. Which “pre-steady-state target cleavage rate” value did it give?
The value was 0.00554 ± 0.0027.

How did the “pre-steady-state target cleavage rate” value turn out when UCCUGGAUGUCGUUGCAAAGUAUUAAGUUA was run?
Its value is 0.0094 ± 0.0044.

Which “pre-steady-state target cleavage rate” value does the source give for UCCUGGAUGUGCUUGCAUAGUAAUUUGUUA here?
Its value is 0.0141 ± 0.0071.

Which “pre-steady-state target cleavage rate” value does the source give for UCCUGGAUGUCCUUGCUAAGUAUUUAGUAA here?
The value was 0.0128 ± 0.006.

With UCCUGGAACAGGUUGCAUAGUAUUUACUUA as the sequence, how does the “pre-steady-state target cleavage rate” value read?
Its value is 0.0532 ± 0.012.

How did the “pre-steady-state target cleavage rate” value turn out when UCCUGGAUGUCGAACCAUAGUAUUUAGUUUA was run?
Its value is 0.00592 ± 0.0031.

How did the “pre-steady-state target cleavage rate” value turn out when UCCUGGAUGAGCUUGCAUACUAUUUUGUUA was run?
Its value is 0.0073 ± 0.005.

UCCUGGAACAGCUUGCAUAGUAUUUAGUCUA was tested. Which “pre-steady-state target cleavage rate” value did it give?
The value was 0.055 ± 0.015.

Which “pre-steady-state target cleavage rate” value does the source give for UCCUGGAACAGCUUGCAUAGUAUUAUCUUA here?
Its value is 0.0578 ± 0.015.

Which “pre-steady-state target cleavage rate” value does the source give for UCCUGGAUGAGCUUGCAUAGAAUAUAGUUA here?
Its value is 0.0218 ± 0.0083.

With UCCUGGAACAGCUUGCAUAGUAUUUAUUA as the sequence, how does the “pre-steady-state target cleavage rate” value read?
Its value is 0.046 ± 0.014.

Which “pre-steady-state target cleavage rate” value does the source give for UCCUGGAUGUCCUUGCAUAGUAAAAAGUAA here?
The value was 0.00651 ± 0.0043.

For UCCUGGAUGUCGUUGCCAUAGUAUUUAGUUA, which “pre-steady-state target cleavage rate” value is on record?
The value was 0.00586 ± 0.0034.

With UCCUGGAUCAGCUUGCAUAGUUUUUACUUA as the sequence, how does the “pre-steady-state target cleavage rate” value read?
Its value is 0.00933 ± 0.0038.

UCCUGGAUGUCCUUGCAUAGUAUUUAUGUUA was tested. Which “pre-steady-state target cleavage rate” value did it give?
The value was 0.0185 ± 0.0059.

How did the “pre-steady-state target cleavage rate” value turn out when UCCUGCUACACGAUGCAUAGUAUUUACAAA was run?
Its value is 0.0504 ± 0.02.

For UCCUGCUACAGCUUGGUUAGUAUUUAGAAA, which “pre-steady-state target cleavage rate” value is on record?
The value was 0.018 ± 0.007.

With UCCUGGUACAGCUUGGAUAGUAUUUAGAUA as the sequence, how does the “pre-steady-state target cleavage rate” value read?
Its value is 0.118 ± 0.038.

Which “pre-steady-state target cleavage rate” value does the source give for UCCUGGAACAGCAAGCAUAGUAUUUUCAAA here?
The value was 0.0642 ± 0.018.

Same assay, conditions: auxiliary factor: none (no GTSF1)

Which “pre-steady-state target cleavage rate” value does the source give for UCCUGGAUGUGCUUCCAUAGUAUUUAGAUA here?
The value was less than 0.0001.

Which “pre-steady-state target cleavage rate” value does the source give for UCCUGGAUGUCGAACGUGAGUAUUUAGUUA here?
Its value is less than 0.0001.

UCCUGGAUGUCGAUGCAUACUAUUUAGAUA was tested. Which “pre-steady-state target cleavage rate” value did it give?
The value was less than 0.0001.

UCCUGGAUCAGCUACCAUAGUAUUUUCAAA was tested. Which “pre-steady-state target cleavage rate” value did it give?
Its value is less than 0.0001.
